Sampled rows, rich in hits. Any-hit rate of the full collection: about 31%.
CYP2C9 inh – human CYP2C9 inhibition | CYP2C9 Supersomes, luciferin-H conversion, luminescence | inhibition, % at 5 µM | 20% of 96,000 active | AID 777;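 active = blocking of liver enzyme CYP2C9 beyond about 50% at 5 µM, limit read from the data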
Target sequence (P11712 whole entry, looked up): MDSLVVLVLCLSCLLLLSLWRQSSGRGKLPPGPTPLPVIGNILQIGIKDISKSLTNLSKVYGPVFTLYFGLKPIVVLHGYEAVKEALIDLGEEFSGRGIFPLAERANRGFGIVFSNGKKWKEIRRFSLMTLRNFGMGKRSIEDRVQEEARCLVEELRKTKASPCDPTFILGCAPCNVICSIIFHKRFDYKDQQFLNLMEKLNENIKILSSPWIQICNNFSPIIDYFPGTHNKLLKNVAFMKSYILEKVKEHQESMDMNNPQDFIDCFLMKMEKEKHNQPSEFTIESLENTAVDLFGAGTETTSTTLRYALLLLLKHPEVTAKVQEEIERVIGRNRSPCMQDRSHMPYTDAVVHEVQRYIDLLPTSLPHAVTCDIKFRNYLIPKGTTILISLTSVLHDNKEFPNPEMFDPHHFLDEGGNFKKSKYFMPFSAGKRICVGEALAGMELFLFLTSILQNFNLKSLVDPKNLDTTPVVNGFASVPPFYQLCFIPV
CYP2C19 act – activators of human cytochrome P450 2C19 | P33261 | 96,000 tested, under 10 active | AID 1025 | recombinant CYP2C19, luciferin-H EGE luminescence; stronger effect = higher value; 0 = fully inhibited enzyme, 1 = untreated enzyme | activation factor at 5 µM;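 active = activation factor of at least 2 at 5 µM in the primary screen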;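 also: 0 = wells with 2.5 mM tranylcypromine and 1 = vehicle-only wells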
CYP2C19 inh – human CYP2C19 inhibition; P33261; inhibition, % at 5 µM; CYP2C19 Supersomes, luciferin-H EGE luminescence, 30 min; 21% of 96,000 active;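 active = CYP2C19 inhibition above a set limit at 5 µM in the primary screen, cut at about 50% in these data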;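 also: plate controls were negative control wells for no effect and 2.5 mM tranylcypromine positive control for full effect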
CYP2C9 act – CYP2C9 (human) activation. recombinant CYP2C9, luciferin-H conversion, luminescence; stronger effect = higher value; factor 1 = untreated enzyme, 0 = blocked. activation factor at 5 µM. 1.4% of 96,000 active. AID 1024;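 active = activation factor of 2 or more for CYP2C9 at a 5 µM dose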;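 also: 0 = sulfaphenazole-blocked wells and 1 = vehicle-only wells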
An asterisk follows results filed as active.

Results for CCc1nc(N2CCOCC2)c(C#N)c2c1CCCC2 ?
CYP2C9 inh: -45; CYP2C19 act: 0.2; CYP2C19 inh: 78*; CYP2C9 act: 1.5

Results for COc1cccc(CC(NC(C)=O)C(=O)NC2CCN(S(=O)(=O)c3ccc4ccccc4c3)CC2)c1 (stereo not drawn) ?
CYP2C9 inh: -5; CYP2C19 act: 1; CYP2C19 inh: -1; CYP2C9 act: 1

What do the screens show for `COc1cc(-n2nnnc2SCC(=O)N2CCN(c3ccc(F)cc3)CC2)c(OC)cc1Cl`?
CYP2C9 inh: 8; CYP2C19 act: 1.1; CYP2C19 inh: -12; CYP2C9 act: 0.9

What do the screens show for `CCCCCCN=CC1=C(O)C(C(=O)OC)C(C)(C)CC1=O` (stereo not drawn)?
CYP2C9 inh: 42; CYP2C19 act: 0.5; CYP2C19 inh: 47; CYP2C9 act: 0.6

What do the screens show for `O=C(CN(Cc1ccc2c(c1)OCO2)C(=O)CSc1nc2ccccc2o1)NC1CCCCC1`?
CYP2C9 inh: 96*; CYP2C19 act: 0; CYP2C19 inh: 98*; CYP2C9 act: 0

What do the screens show for `CCOC(=O)c1ccc(NC(=O)CSc2nnc(CNC(=O)c3c(F)cccc3Cl)o2)cc1`?
CYP2C9 inh: 58*; CYP2C19 act: 0.8; CYP2C19 inh: 24; CYP2C9 act: 0.4

What do the screens show for `CCn1c(SCC(=O)NC(=O)Nc2ccc3c(c2)OCCO3)nnc1-c1cccs1`?
CYP2C9 inh: 56*; CYP2C19 act: 0.5; CYP2C19 inh: 48; CYP2C9 act: 0.4

How did CC1CC(C)(C)N(C(=O)CSc2ccc(-c3ccc(F)cc3)nn2)c2ccccc21 (stereo not drawn) do in these assays?
CYP2C9 inh: 58*; CYP2C19 act: 0.5; CYP2C19 inh: 49; CYP2C9 act: 0.4

Results for N#CC1=C(N)N(c2ccc(Br)cc2)C2=C(C(=O)CCC2)C1c1cccnc1 (stereo not drawn) ?
CYP2C9 inh: 52*; CYP2C19 act: 0.8; CYP2C19 inh: 21; CYP2C9 act: 0.5

How did COc1ccc(NC(=O)Cn2nnc(C(=O)NCc3ccco3)c2N)c(OC)c1 do in these assays?
CYP2C9 inh: 19; CYP2C19 act: 1; CYP2C19 inh: -2; CYP2C9 act: 0.8

Results for C=CCn1c(SCC(=O)c2ccc(OC)cc2)nnc1C(C)NC(=O)c1cccs1 (stereo not drawn) ?
CYP2C9 inh: 5; CYP2C19 act: 1; CYP2C19 inh: -2; CYP2C9 act: 1

What do the screens show for `O=C(Oc1ccc2c(c1)OCO2)c1ccncc1`?
CYP2C9 inh: 65*; CYP2C19 act: 0.2; CYP2C19 inh: 82*; CYP2C9 act: 0.3

How did CCN1CCN(C(=O)CCc2nc3ccccc3c(=O)[nH]2)CC1 do in these assays?
CYP2C9 inh: 6; CYP2C19 act: 1; CYP2C19 inh: 1; CYP2C9 act: 0.9

How did CCOC(=O)CSc1nnc(Cn2nnc(-c3ccccc3)n2)n1C do in these assays?
CYP2C9 inh: 3; CYP2C19 act: 0.9; CYP2C19 inh: 10; CYP2C9 act: 1

Results for O=S(=O)(NCc1ccco1)N1CCOCC1 ?
CYP2C9 inh: 6; CYP2C19 act: 0.9; CYP2C19 inh: 7; CYP2C9 act: 0.9

How did Clc1cccc(Cl)c1COn1nnc2ccccc21 do in these assays?
CYP2C9 inh: 30; CYP2C19 act: 0.5; CYP2C19 inh: 49; CYP2C9 act: 0.7

Results for CCNc1nc(NCC)nc(OCCNS(=O)(=O)c2cc(C)ccc2C)n1 ?
CYP2C9 inh: -34; CYP2C19 act: 0.1; CYP2C19 inh: 89*; CYP2C9 act: 1.3

How did CCOC(=O)c1ccc(NS(=O)(=O)c2cc(C)ccc2OC)cc1 do in these assays?
CYP2C9 inh: 58*; CYP2C19 act: 1.1; CYP2C19 inh: -5; CYP2C9 act: 0.4

What do the screens show for `O=S(=O)(Nc1ccc(Oc2ncccn2)c(Cl)c1)c1ccc(Cl)cc1`?
CYP2C9 inh: 99*; CYP2C19 act: 0; CYP2C19 inh: 99*; CYP2C9 act: 0

Results for Nc1c(C2=NCCO2)nnn1Cc1ccccc1 ?
CYP2C9 inh: -52; CYP2C19 act: 1.1; CYP2C19 inh: -6; CYP2C9 act: 1.5

What do the screens show for `O=C(Nc1cc2c(oc1=O)CCCC2=O)c1ccccc1`?
CYP2C9 inh: 5; CYP2C19 act: 0.9; CYP2C19 inh: 13; CYP2C9 act: 1

How did CC1C/C(=N\NC(=S)NC(C)C)CC(C)(C)C1 (stereo not drawn) do in these assays?
CYP2C9 inh: 51*; CYP2C19 act: 0.1; CYP2C19 inh: 88*; CYP2C9 act: 0.5

Bioassay records as filed in PubChem.
